The target of assay [1] is Mitogen-activated protein kinase 7 (Homo sapiens) (UniProt Q13164). The experiment in a line: ERK5 transactivation activators in reporter cells, primary screen, cell-based, HTS (AID 1508626).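 Also: luciferase driven by Gal4-ERK5 fusion binding five Gal4 sites before minimal TATA.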 The settings on record: HeLa Gal4-ERK5 transactivation, 18 h, at 5 µM, active compounds read high.
Assay [2] deals with NAD(+) hydrolase SARM1 (Homo sapiens) (UniProt Q6SZW1). Description: SARM1 TIR NADase inhibitors, cell lysate, NAD-Glo luminescence (AID 1508614;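 active = compound whose remaining NAD level is above about 45 nM, limit read from the data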;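 also: higher remaining NAD means stronger inhibition of SARM1 NADase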). The note with it: SAM-TIR HEK293T lysate NADase, at 1 µM, active compounds read high.
Sequence of NAD(+) hydrolase SARM1 (Homo sapiens) (Q6SZW1 whole entry, looked up): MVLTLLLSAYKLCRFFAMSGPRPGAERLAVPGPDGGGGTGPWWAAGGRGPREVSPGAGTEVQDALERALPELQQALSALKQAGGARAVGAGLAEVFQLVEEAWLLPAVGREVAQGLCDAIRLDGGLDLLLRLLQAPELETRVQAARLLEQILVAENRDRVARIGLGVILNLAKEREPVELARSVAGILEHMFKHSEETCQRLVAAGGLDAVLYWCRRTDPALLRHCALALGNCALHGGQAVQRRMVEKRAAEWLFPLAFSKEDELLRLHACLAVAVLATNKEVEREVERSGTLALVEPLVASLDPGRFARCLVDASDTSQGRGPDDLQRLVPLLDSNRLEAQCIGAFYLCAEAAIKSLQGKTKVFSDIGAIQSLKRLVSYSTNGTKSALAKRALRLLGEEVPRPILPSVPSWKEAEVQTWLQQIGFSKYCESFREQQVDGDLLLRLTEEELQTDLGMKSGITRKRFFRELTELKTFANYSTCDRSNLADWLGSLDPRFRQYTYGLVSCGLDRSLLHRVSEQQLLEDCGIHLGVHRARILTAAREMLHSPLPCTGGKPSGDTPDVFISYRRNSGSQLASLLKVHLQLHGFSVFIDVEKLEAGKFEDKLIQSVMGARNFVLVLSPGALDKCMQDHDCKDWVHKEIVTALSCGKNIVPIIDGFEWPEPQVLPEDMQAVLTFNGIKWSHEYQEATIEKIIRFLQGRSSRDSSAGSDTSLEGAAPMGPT
The nature of assay [3]: hESC survival regulators, cell-based (AID 493140; call rule not given here;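 also: cells exposed to compounds for four days before counting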). The note with it: human embryonic stem cell survival screen; active compounds read high.

Values without a mark were called inactive. Activity calls are given as the source filed them.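 The calls were made as follows, unless noted: active = luciferase signal above three times the same-plate solvent-only control wells; inactive = the rest.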

Sequence of Mitogen-activated protein kinase 7 (Homo sapiens) (Q13164 whole entry, looked up, the tested form may be a part): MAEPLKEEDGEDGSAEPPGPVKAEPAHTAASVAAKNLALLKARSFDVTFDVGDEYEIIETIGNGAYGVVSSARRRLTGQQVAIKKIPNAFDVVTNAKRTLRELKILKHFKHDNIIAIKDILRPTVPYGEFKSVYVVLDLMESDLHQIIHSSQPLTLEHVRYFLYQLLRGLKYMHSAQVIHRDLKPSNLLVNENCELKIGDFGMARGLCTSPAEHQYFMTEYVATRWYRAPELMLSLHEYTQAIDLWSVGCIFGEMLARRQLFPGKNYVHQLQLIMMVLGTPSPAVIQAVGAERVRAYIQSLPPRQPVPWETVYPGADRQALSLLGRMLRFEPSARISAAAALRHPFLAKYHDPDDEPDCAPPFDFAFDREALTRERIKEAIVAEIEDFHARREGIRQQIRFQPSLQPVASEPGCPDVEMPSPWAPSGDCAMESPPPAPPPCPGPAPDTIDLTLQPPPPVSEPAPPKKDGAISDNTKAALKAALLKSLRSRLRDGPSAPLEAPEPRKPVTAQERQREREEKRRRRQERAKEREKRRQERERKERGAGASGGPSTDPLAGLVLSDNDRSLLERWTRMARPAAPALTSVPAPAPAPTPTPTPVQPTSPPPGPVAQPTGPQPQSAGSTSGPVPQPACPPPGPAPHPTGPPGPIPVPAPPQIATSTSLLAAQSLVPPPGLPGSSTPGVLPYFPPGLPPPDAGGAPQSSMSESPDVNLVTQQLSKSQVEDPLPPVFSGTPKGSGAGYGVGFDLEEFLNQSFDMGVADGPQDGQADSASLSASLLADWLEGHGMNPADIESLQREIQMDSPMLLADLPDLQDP

For the molecule `CC1(C)O[C@H]2[C@H](O)C[C@](O)(C(N)=O)C[C@H]2O1`, in assay [1], the luciferase signal was 20 AU.

Consider `CC(=O)[C@H]1CC[C@H]2[C@@H]3CC=C4C[C@@H](OC(=O)CCC(=O)O)CC[C@]4(C)[C@H]3CC[C@]12C`, for which the remaining NAD in assay [2] is 10 nM. The luciferase signal in assay [1] is 52 AU.

As to `CC(=O)OCC(=O)[C@@]1(O)CCC2C3CC[C@@H]4C[C@H](O)CC[C@]4(C)C3C(=O)C[C@@]21C` (some centres not stated), the luciferase signal in assay [1] was 112 AU.

Regarding `CC(=O)OCC(=O)[C@@]1(O)[C@@H](C)C[C@H]2[C@@H]3CCC4=CC(=O)C=C[C@]4(C)[C@@]3(F)[C@@H](O)C[C@@]21C`, in assay [2], the remaining NAD is 10 nM. The luciferase signal in assay [1] was 132 AU.

Take `CC1(C)S[C@@H]2[C@H](NC(=O)[C@H](C(=O)O)c3ccsc3)C(=O)N2[C@H]1C(=O)O`: the survival in assay [3] was 15.8. The remaining NAD in assay [2] was 10 nM. In addition, in assay [1], the luciferase signal is 44 AU.

On to `CC(=O)OCC(=O)[C@H]1CC[C@H]2[C@@H]3CC=C4C[C@@H](O)CC[C@]4(C)[C@H]3CC[C@]12C`, for which the luciferase signal in assay [1] is 256 AU (active).

Consider `CC[C@H]1OC(=O)C[C@@H](O)[C@H](C)[C@@H](O[C@@H]2O[C@H](C)[C@@H](O)[C@H](N(C)C)[C@H]2O)[C@@H](CCN2C[C@H](C)C[C@H](C)C2)C[C@@H](C)C(=O)/C=C/C(C)=C/[C@@H]1CO[C@@H]1O[C@H](C)[C@@H](O)[C@@H](OC)[C@H]1OC`, for which the remaining NAD in assay [2] was 10 nM. In assay [1], the luciferase signal was 36 AU.

Take `COc1cc(-c2oc3cc(O)ccc3c(=O)c2O)ccc1O`: the luciferase signal in assay [1] was 92 AU.

In the case of `CO[C@@H]1[C@@H](O[C@@H]2O[C@H](C)[C@@H](O[C@H]3C[C@@](C)(O)[C@@H](O)[C@H](C)O3)[C@H](N(C)C)[C@H]2O)[C@@H](CC=O)C[C@@H](C)[C@@H](O[C@H]2CC[C@H](N(C)C)[C@@H](C)O2)/C=C/C=C/C[C@@H](C)OC(=O)C[C@H]1O`, in assay [2], the remaining NAD is 10 nM. In addition, the luciferase signal in assay [1] is 216 AU.

As for `COc1ccc(-c2cc(=O)c3c(O)c(OC)c(OC)c(OC)c3o2)cc1`, the luciferase signal in assay [1] was 120 AU.

`CCN[C@@H]1C[C@H](N)[C@@H](O[C@H]2OC(CN)=CC[C@H]2N)[C@H](O)[C@H]1O[C@H]1OC[C@](C)(O)[C@H](NC)[C@H]1O`: the remaining NAD in assay [2] is 10 nM. Moreover, the luciferase signal in assay [1] was 56 AU.

Take `O=c1c2cc(O)c(O)cc2oc2cc(O)c([C@@H]3O[C@H](CO)[C@@H](O)[C@H](O)[C@H]3O)c(O)c12`: the luciferase signal in assay [1] is 48 AU.

For the molecule `CO[C@H]1O[C@H](CO)C(O[C@@H]2OC(C(=O)O)[C@@H](O[C@H]3O[C@H](COS(=O)(=O)O)C(O[C@@H]4OC(C(=O)O)[C@@H](O[C@H]5O[C@H](CO)C(O[C@@H]6OC(C(=O)O)[C@@H](O[C@H]7O[C@H](COS(=O)(=O)O)C(O[C@@H]8OC(C(=O)O)=C[C@H](O)C8OS(=O)(=O)O)[C@H](O)[C@H]7NC(C)=O)[C@H](O)[C@H]6O)[C@H](O)[C@H]5NC(C)=O)[C@H](O)[C@H]4O)[C@H](O)[C@H]3NC(C)=O)[C@H](O)[C@H]2O)[C@H](O)[C@H]1NC(C)=O` (some centres not stated), the luciferase signal in assay [1] was 100 AU.

Consider `COC(=O)CC[C@@H](C)[C@H]1CC[C@H]2[C@@H]3CC[C@@H]4C[C@H](O)CC[C@]4(C)[C@H]3C[C@H](O)[C@]12C`, for which the luciferase signal in assay [1] was 108 AU.

Regarding `CC1(C)S[C@@H]2[C@H](N3C(=O)[C@@H](c4ccccc4)NC3(C)C)C(=O)N2[C@H]1C(=O)O`, in assay [2], the remaining NAD was 10 nM. In assay [1], the luciferase signal is 40 AU.

With `CC(C)CCC[C@@H](C)[C@H]1CC[C@H]2[C@@H]3C(=O)C=C4C[C@@H](O)CC[C@]4(C)[C@H]3CC[C@]12C`, the luciferase signal in assay [1] was 80 AU.

In the case of `O[C@H]1[C@H](O)[C@@H](O)C2OC[C@H]1O2`, in assay [1], the luciferase signal was 60 AU.

Regarding `CC(C)c1c(O)ccc2c1CCC1[C@@](C)(CO)CCC[C@]21C` (some centres not stated), the luciferase signal in assay [1] is 112 AU.

In the case of `CN[C@@H]1[C@@H](O)[C@@H](O[C@@H]2[C@@H](O)[C@H](O[C@H]3OC(CN)=CC[C@H]3N)[C@@H](N)C[C@H]2N)OC[C@]1(C)O`, the remaining NAD in assay [2] is 10 nM. In addition, the luciferase signal in assay [1] was 48 AU.

As to `CC(=O)O[C@@](C)(CCC=C(C)C)C1CC=C(C)CC1` (some centres not stated), in assay [1], the luciferase signal was 72 AU.

For the molecule `CO[C@H]1C[C@@H]2CC[C@@H](C)[C@@](O)(O2)C(=O)C(=O)N2CCCC[C@H]2C(=O)O[C@H]([C@H](C)C[C@@H]2CC[C@@H](O)[C@H](OC)C2)CC(=O)[C@H](C)/C=C(\C)[C@@H](O)[C@@H](OC)C(=O)[C@H](C)C[C@H](C)\C=C/C=C/C=C/1C`, the remaining NAD in assay [2] was 10 nM. Also, in assay [1], the luciferase signal was 64 AU.

As to `O=C(O)C1=C(CSc2nnnn2CS(=O)(=O)O)CS[C@@H]2[C@H](NC(=O)[C@H](O)c3ccccc3)C(=O)N12`, in assay [2], the remaining NAD was 10 nM. For the same molecule, the luciferase signal in assay [1] was 84 AU.

On to `C[C@@H]1C\C=C/C=C/C=C/C=C/[C@H](O[C@@H]2O[C@H](C)[C@@H](O)[C@H](N)[C@@H]2O)C[C@@H]2O[C@](O)(C[C@@H](O)C[C@@H]3O[C@@H]3/C=C\C(=O)O1)C[C@H](O)[C@H]2C(=O)O`, for which, in assay [2], the remaining NAD is 10 nM. In addition, the luciferase signal in assay [1] is 292 AU.

As to `NCCC(=O)c1ccccc1N`, the luciferase signal in assay [1] is 88 AU.

As for `O=C(O)/C=C/c1ccccc1`, the luciferase signal in assay [1] is 52 AU.

For the origin of these results see PubChem BioAssay.
